From PubChem BioAssay (Tox21) come the findings set out here.

Where “and” joins values, the source holds several entries; their conditions need not be identical. Identical values can stand only once. Inconclusive results are not listed. Calls of active or inactive are those of the source. Unless noted, calls come from the whole dose curve; as a rule, active = well fitted curve in the direction sought with a large enough effect in the repeat runs; inconclusive = weak or mixed curves; inactive = no such curve, though single readings can be large; an effect the other way counts as inactive or inconclusive.

The target of test [1] is Thyrotropin-releasing hormone receptor (Homo sapiens) (UniProt P34981). Description: qHTS assay to identify small molecule agonists of the thyrotropin-releasing hormone receptor (TRHR) signaling pathway (AID 1346891; calls by dose curve;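 note: HEK293 cells expressing TRHR with calcium dye readout; series mostly up to about 58 µM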). In a few lines:
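Cells: TRHR-Hek293, seeded and incubated 18 h. Dye loading: 2 h at 37 °C. Compound added from DMSO stock by pin tool. Read-out: kinetic calcium fluorescence over 3 min.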

A short description of test [2]: Human pregnane X receptor (PXR) small molecule agonists, qHTS cell viability counter screen (AID 1346977). Note: nearly all actives have a fitted effect of over 50% in size. Note: potency is the fitted concentration of half-maximal effect. In a few lines: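 Cytotoxicity counter screen run in the same wells as the PXR luciferase assay, using PXR-Luc HepG2 cells in charcoal-stripped serum medium. Viability: CellTiter-Fluor fluorescence after 24hr compound treatment.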
For orientation: Quantitative high-throughput screening tests each substance at several concentrations.

Test [3] in a line: Caspase-3/7 induction in HepG2 cells by small molecules, qHTS assay (AID 1346978). Note: nearly all actives have a fitted effect of over 15% in size. In a few lines:
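Wild-type HepG2 cells (2,000/well) were settled 5 h at 37 C, 5% CO2, then exposed to compounds in DMSO for 17 h. Caspase-3/7 activity was read by luminescence 30 min after adding Caspase-Glo 3/7 reagent at room temperature.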

A short description of test [4]: Caspase-3/7 induction in CHO-K1 cells by small molecules, qHTS cell viability counter screen (AID 1346979). Note: nearly all actives have a fitted effect of over 35% in size. Note: potency is the fitted concentration of half-maximal effect. In outline:
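Cytotoxicity counter screen run in parallel with the caspase-3/7 assay: CHO-K1 cells, 16hr compound treatment at 37C, then CellTiter-Fluor for 1hr before fluorescence reading.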

Test [5] can be described thus: Caspase-3/7 induction in CHO-K1 cells by small molecules, qHTS assay (AID 1346980). Note: nearly all actives have a fitted effect of over 15% in size. In a few lines: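 Wild-type cells were seeded at 1,500 per well and settled 5 hr at 37 C, 5% CO2, then exposed to DMSO-dissolved compounds for 17 hr. Caspase-Glo 3/7 reagent was added, and luminescence was read after 30min at room temperature.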
The nature of test [6]: Caspase-3/7 induction in HepG2 cells by small molecules, qHTS cell viability counter screen (AID 1346981). Note: nearly all actives have a fitted effect of over 30% in size. Note: potency is the fitted concentration of half-maximal effect. In a few lines: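 After a 5-hr attachment period at 37 C and 5% CO2, wild-type HepG2 cells received compounds in DMSO. Sixteen hours later CellTiter-Fluor was dispensed and the fluorescent signal quantified after a further hour.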
Test [7] addresses Nuclear receptor subfamily 1 group I member 2 (Homo sapiens) (UniProt O75469). Put plainly: Human pregnane X receptor (PXR) small molecule agonists, qHTS assay (AID 1346982). Note: nearly all actives have a fitted effect of over 35% in size. In outline: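 Tox21 qHTS; PXR-Luc HepG2; compounds pinned from DMSO; 24 hr, 37 C; ONE-Glo luciferase detection, 30 min room temperature.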
For test [8], the target named is Acetylcholinesterase (Homo sapiens) (UniProt P22303). Description: Acetylcholinesterase (AChE) small molecule antagonists: colormetric cell-based qHTS assay (AID 1347395; calls by dose curve; note: nearly all actives have a fitted effect of over 30% in size). In a few lines: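 Cells (SH-SY5Y, 2,000 per well) are seeded and left overnight at 37 C. Compound is added for 30 min, then DTNB and acetylthiocholine for a further 90 min at 37 C before absorbance-based thiocholine detection.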

The target is the same in test [9]. Description: Acetylcholinesterase (AChE) small molecule antagonists: enzyme-based qHTS assay (AID 1347397; calls by dose curve; note: nearly all actives have a fitted effect of over 55% in size). Particulars: Potency: AChE enzyme activity inhibition; outcome: AChE enzyme activity inhibition. In outline: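 Tox21 library chemicals are tested in qHTS format against recombinant human AChE. The enzyme, dispensed at 50 mU/mL, sits with compound for 30 min at room temperature. A DTNB–acetylthiocholine cocktail follows, and colour is read after 10 min.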

For test [10] the target is unchanged. Description: Acetylcholinesterase (AChE) small molecule antagonists: fluorescence cell-based qHTS assay (AID 1347398; calls by dose curve; note: nearly all actives have a fitted effect of over 50% in size). The note with it: Potency: AChE activity; outcome: AChE activity. In outline:
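Cellular AChE inhibition: SH-SY5Y cells treated with test chemical for 30 min at 37 C, then acetylthiocholine hydrolysis followed over 40 min at room temperature via thiocholine-reactive Thiolite Green fluorescence (490/520 nm).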

For test [11] the target is unchanged. Put plainly: Acetylcholinesterase (AChE) small molecule antagonists: enzyme-based qHTS assay with human liver microsomes (AID 1347399; calls by dose curve; note: nearly all actives have a fitted effect of over 60% in size). The note with it: Potency: qHTS inhibition; outcome: qHTS inhibition. In outline:
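Recombinant human AChE (50 mU/mL in the enzyme mix) and human liver microsomes (0.25 mg/mL final) were preincubated with compound and NADPH (0.25 mg/mL final) for 30 min at 37 C. Acetylthiocholine/DTNB was then added; thiocholine was read colorimetrically after 10 min at room temperature.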

Test [12] concerns the target Cytochrome P450 2C9 (Homo sapiens) (UniProt P11712). Put plainly: Cytochrome P450 Family 2 Subfamily C Member 9 (CYP2C9) small molecule antagonists: luciferase reporter qHTS assay (AID 1671198). Note: nearly all actives have a fitted effect of over 50% in size. Note: potency is the fitted concentration of half-maximal effect. In a few lines: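 CYP2C9 activity was measured with a P450-Glo proluciferin substrate. Enzyme–substrate mix was held with compound for 10 min at room temperature, then NADPH regeneration solution was added for 1 h at 37C. Luciferin product was read as luminescence.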

The target in test [13] is Voltage-gated inwardly rectifying potassium channel KCNH2 (Homo sapiens) (UniProt Q12809). Put plainly: Human Ether-a-go-go-Related Gene (hERG) channel small molecule antagonists: fluorescence cell-based qHTS assay (AID 1671200).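 Note: hERG-expressing U2OS cells given a thallium stimulus after FluxOR II dye loading; series mostly up to about 77 µM; nearly all actives have a fitted effect of over 50% in size.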 In outline: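 Fluorescence at 540 nm emission (480 nm excitation) was recorded kinetically for 2 min at 1-second intervals once the thallium-containing stimulus reached cells previously loaded with FluxOR II dye.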
(The hERG channel carries a current that helps repolarise heart muscle cells.)

The target in test [14] is Cytochrome P450 3A4 (Homo sapiens) (UniProt P08684). Put plainly: Cytochrome P450 Family 3 Subfamily A Member 4 (CYP3A4) small molecule antagonists: luciferase reporter qHTS assay (AID 1671201). Note: nearly all actives have a fitted effect of over 50% in size. Note: potency is the fitted concentration of half-maximal effect. In outline: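 qHTS, 1536-well. CYP3A4 + proluciferin substrate, cpd 10 min RT → NADPH regen 1 h RT → detection reagent 20 min → luminescence (RLU). Ketoconazole positive control.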
In general terms: Reporter assays use an easily measured gene product as a stand-in for the process of interest.

For test [15], the target named is Cytochrome P450 2D6 (Homo sapiens) (UniProt P10635). Put plainly: Cytochrome P450 Family 2 Subfamily D Member 6 (CYP2D6) small molecule antagonists: luciferase reporter qHTS assay (AID 1671196). Note: nearly all actives have a fitted effect of over 50% in size. Note: potency is the fitted concentration of half-maximal effect. In outline: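 Room-temperature luminescent CYP2D6 activity assay: compound preincubated 10 min with enzyme–substrate mix, NADPH-initiated reaction 1 h, detection reagent 20 min before reading.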

The target of test [16] is Cytochrome P450 2C19 (Homo sapiens) (UniProt P33261). Put plainly: Cytochrome P450 Family 2 Subfamily C Member 19 (CYP2C19) small molecule antagonists: luciferase reporter qHTS assay (AID 1671197). Note: nearly all actives have a fitted effect of over 65% in size. Note: potency is the fitted concentration of half-maximal effect. In a few lines: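 CYP2C19 P450-Glo, 1536-well qHTS. Cpd + enzyme/proluciferin substrate 10 min RT; + NADPH regen, 37C 1 h; stop with luciferin detection reagent, 20 min RT, luminescence (RLU). Pos ctrl ketoconazole.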

For test [17], the target named is Cytochrome P450 1A2 (Homo sapiens) (UniProt P05177). Description: Cytochrome P450 Family 1 Subfamily A Member 2 (CYP1A2) small molecule antagonists: luciferase reporter qHTS assay (AID 1671199). Note: nearly all actives have a fitted effect of over 50% in size. Note: potency is the fitted concentration of half-maximal effect. In outline: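 Room-temperature CYP1A2 reaction with proluciferin substrate: compounds added from DMSO, 10 min preincubation, NADPH regeneration for 1 h. Luciferin detection reagent then added; luminescence recorded as RLU.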

Chain of Voltage-gated inwardly rectifying potassium channel KCNH2 (Homo sapiens) (Q12809 whole entry, looked up): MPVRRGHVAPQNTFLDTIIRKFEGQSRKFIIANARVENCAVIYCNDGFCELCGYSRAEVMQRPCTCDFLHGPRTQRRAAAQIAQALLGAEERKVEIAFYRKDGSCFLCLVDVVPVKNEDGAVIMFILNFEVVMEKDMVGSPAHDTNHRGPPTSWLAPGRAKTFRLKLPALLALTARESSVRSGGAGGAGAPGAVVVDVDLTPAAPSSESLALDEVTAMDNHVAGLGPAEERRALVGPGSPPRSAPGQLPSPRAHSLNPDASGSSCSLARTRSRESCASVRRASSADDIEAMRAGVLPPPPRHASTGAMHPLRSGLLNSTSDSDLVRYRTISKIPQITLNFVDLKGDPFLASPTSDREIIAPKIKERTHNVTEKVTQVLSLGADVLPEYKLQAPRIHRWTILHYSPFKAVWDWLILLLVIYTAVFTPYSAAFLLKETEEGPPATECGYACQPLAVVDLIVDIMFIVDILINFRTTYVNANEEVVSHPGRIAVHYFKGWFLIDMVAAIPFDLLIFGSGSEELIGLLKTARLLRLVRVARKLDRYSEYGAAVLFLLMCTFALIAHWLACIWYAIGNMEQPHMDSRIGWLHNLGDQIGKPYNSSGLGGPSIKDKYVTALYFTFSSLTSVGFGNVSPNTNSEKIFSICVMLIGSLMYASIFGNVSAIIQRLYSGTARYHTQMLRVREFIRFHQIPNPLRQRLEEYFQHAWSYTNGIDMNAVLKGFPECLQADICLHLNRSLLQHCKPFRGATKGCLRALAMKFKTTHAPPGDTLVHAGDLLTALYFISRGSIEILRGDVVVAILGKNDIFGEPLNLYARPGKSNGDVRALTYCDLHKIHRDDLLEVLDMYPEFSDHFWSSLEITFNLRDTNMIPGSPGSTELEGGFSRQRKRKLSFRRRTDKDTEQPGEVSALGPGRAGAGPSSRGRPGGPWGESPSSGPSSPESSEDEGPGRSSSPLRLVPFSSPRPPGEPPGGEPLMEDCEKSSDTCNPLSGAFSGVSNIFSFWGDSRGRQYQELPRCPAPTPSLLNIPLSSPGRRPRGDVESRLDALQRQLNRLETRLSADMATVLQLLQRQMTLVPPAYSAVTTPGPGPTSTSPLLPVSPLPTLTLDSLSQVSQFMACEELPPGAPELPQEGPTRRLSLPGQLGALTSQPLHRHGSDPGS
Chain of Acetylcholinesterase (Homo sapiens) (P22303 whole entry, looked up): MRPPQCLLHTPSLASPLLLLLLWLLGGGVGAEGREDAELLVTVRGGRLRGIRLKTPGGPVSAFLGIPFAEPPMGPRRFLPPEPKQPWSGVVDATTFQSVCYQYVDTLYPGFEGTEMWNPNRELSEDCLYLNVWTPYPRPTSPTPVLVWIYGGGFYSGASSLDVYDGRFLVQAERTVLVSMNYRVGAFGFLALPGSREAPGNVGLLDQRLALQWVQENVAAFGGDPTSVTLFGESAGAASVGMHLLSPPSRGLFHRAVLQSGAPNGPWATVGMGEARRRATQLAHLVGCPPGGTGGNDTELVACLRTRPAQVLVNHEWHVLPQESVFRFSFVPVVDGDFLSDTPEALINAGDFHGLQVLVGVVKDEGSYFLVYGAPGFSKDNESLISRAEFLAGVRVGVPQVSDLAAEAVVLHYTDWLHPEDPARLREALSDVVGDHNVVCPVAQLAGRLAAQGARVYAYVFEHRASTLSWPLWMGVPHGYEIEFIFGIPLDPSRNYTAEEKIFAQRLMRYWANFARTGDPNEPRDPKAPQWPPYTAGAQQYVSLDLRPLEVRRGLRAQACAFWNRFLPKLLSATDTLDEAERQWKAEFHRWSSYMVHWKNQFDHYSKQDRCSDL
Chain of Cytochrome P450 2C19 (Homo sapiens) (P33261 whole entry, looked up): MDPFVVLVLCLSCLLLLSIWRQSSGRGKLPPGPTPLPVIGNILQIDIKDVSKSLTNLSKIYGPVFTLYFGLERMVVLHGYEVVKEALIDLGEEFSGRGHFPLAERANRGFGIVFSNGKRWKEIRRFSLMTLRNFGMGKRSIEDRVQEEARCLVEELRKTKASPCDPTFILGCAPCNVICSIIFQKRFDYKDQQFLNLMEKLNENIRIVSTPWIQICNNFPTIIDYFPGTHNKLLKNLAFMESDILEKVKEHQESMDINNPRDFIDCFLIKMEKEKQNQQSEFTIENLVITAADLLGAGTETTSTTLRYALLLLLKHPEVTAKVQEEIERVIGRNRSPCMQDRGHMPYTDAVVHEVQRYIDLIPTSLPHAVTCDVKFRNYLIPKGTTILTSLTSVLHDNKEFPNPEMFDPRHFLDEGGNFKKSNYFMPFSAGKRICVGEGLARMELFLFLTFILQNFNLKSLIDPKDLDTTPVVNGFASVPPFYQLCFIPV
Chain of Cytochrome P450 3A4 (Homo sapiens) (P08684 whole entry, looked up): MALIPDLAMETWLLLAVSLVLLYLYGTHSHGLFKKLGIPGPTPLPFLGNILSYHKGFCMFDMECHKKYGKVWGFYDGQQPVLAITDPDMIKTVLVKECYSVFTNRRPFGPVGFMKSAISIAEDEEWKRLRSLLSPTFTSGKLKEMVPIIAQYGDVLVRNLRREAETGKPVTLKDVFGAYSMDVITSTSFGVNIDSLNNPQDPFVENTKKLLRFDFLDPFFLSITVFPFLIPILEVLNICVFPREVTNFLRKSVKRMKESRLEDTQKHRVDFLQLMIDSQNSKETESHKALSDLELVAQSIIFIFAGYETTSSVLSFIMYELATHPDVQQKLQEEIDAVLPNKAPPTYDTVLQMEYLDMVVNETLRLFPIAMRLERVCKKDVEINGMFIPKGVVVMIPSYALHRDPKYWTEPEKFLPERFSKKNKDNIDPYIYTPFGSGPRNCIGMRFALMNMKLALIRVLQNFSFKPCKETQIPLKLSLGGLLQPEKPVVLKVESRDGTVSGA
Chain of Cytochrome P450 2D6 (Homo sapiens) (P10635 whole entry, looked up): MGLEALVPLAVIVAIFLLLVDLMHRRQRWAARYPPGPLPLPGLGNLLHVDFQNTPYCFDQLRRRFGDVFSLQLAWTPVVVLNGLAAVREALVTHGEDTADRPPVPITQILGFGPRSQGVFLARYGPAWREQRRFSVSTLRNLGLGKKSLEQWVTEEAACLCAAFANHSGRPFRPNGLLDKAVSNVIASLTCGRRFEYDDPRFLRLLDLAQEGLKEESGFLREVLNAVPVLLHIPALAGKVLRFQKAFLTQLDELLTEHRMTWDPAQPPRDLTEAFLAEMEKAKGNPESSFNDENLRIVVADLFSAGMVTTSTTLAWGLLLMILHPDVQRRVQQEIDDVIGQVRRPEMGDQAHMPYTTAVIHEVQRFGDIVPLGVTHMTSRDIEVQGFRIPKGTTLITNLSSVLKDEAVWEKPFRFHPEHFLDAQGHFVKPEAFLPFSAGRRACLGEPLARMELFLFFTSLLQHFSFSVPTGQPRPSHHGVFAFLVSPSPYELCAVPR
Chain of Cytochrome P450 2C9 (Homo sapiens) (P11712 whole entry, looked up): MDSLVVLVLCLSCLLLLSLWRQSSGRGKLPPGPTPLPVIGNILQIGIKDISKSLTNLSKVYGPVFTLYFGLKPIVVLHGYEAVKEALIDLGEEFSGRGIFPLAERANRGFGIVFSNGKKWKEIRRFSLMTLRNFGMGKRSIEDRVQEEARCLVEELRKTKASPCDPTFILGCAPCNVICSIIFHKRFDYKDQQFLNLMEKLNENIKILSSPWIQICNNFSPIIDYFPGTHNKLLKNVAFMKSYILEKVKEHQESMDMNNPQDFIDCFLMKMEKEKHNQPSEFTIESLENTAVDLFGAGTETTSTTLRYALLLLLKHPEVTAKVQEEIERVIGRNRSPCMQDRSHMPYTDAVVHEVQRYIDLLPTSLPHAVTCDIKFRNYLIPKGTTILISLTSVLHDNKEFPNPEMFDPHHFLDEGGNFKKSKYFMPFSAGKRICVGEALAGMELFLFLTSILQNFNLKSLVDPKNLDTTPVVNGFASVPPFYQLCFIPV
Chain of Thyrotropin-releasing hormone receptor (Homo sapiens) (P34981 whole entry, looked up): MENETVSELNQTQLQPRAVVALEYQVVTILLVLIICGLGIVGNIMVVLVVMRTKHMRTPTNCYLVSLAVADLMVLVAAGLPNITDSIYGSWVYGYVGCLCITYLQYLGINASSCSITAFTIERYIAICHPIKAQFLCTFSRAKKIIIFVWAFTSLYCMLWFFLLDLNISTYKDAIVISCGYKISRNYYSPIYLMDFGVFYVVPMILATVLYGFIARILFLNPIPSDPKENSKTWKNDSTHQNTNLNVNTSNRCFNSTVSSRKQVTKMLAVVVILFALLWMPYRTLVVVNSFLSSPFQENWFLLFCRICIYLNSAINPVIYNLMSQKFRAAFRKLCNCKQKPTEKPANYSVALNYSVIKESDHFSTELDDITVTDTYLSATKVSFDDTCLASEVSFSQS
Chain of Nuclear receptor subfamily 1 group I member 2 (Homo sapiens) (O75469 whole entry, looked up): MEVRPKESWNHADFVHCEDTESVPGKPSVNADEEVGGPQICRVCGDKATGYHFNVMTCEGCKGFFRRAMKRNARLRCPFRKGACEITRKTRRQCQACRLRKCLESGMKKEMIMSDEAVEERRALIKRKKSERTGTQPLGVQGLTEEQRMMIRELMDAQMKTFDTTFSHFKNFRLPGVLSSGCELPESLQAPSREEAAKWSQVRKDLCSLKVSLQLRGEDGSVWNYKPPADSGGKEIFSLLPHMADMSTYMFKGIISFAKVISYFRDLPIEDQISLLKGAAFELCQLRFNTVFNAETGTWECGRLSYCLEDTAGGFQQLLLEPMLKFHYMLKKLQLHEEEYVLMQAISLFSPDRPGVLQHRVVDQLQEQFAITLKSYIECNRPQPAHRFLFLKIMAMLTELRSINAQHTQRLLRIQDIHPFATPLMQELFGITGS

Turning to `CCCCCCCCBr`, the compound was called inactive in test [1], in test [3] and in test [5]. In addition, the Potency result in test [2], in test [4], in [6], in test [7], in [8] and in test [9] was “inactive” throughout. The Potency entry in test [10], in [11], in test [12], in [13] and in test [14] was “inactive” in each case.
Take `O=S1(=O)OCCO1`: the compound was classed as inactive in test [1], in test [3] and in [5]. Further, the Potency entry in test [2], in test [4], in test [6], in [7], in [8] and in test [10] was “inactive” each time. Besides, the Potency entry in test [15], in test [12], in test [13] and in test [14] was “inactive” throughout.
For `C[C@H]1CCCC(=O)CCC/C=C/c2cc(O)cc(O)c2C(=O)O1`, the compound was classed as inactive in test [1], in test [3] and in test [5]. Further, the Potency is 52.5 µM (active) in test [2]; 46.8 µM (active) and 22.4 µM (active) in test [4]; 46.8 µM (active) and 22.4 µM (active) in [6]; 54.3 µM (active) in [15]; 17.2 µM (active) and 29.2 µM (active) in test [16]; 4.84 µM (active) and 7.34 µM (active) in test [12]. The Potency in test [17] was 21.6 µM (active) and 13.1 µM (active); in test [14], 122 nM (active) and 184 nM (active). For the same compound, the Potency entry in [8], in test [9], in test [10], in test [11] and in [13] was “inactive” each time.
As for `BrCC1CO1` (stereo not given), the result in test [1], in test [3] and in test [5] was inactive. Also, the Potency entry in test [2], in test [4], in test [6], in test [7], in [8] and in test [9] was “inactive” each time. The Potency result in test [10], in [15], in [16], in [12], in test [17] and in test [13] was “inactive” in each case. In [14], the Potency result was “inactive”.
With `CN(CCO)CCO`, the call in [1], in test [3] and in [5] was inactive. In addition, the Potency result in [2], in test [4], in test [6], in test [7], in test [8] and in [9] was “inactive” throughout. Also, the Potency result in test [10], in test [16], in test [12], in test [13] and in test [14] was “inactive” each time.
For `OCC(Cl)CCl` (stereo not given), the compound was called inactive in test [1], in test [3] and in [5]. Moreover, the Potency entry in test [2], in test [4], in test [6], in [7], in test [8] and in test [9] was “inactive” throughout. In addition, the Potency result in [10], in test [13] and in [14] was “inactive” throughout. Further, the results for the Potency in [16] and in [17] were 70.1 µM (active) and 39.4 µM (active), respectively.
On to `O=CCCl`, for which the compound was called inactive in test [1], in test [3] and in test [5]. Also, the Potency entry in test [2], in [4], in test [6], in [7], in [8] and in test [9] was “inactive” throughout. Besides, the Potency entry in test [10], in test [15], in test [16], in test [17], in test [13] and in test [14] was “inactive” throughout.
On to `CCOC(=O)c1ncn2c1CN(C)C(=O)c1c(I)cccc1-2`, for which the call in test [1], in test [3] and in test [5] was inactive. In addition, the Potency entry in test [2], in [4], in [6], in [7], in test [8] and in test [10] was “inactive” throughout. Further, the Potency entry in test [11], in test [17], in [13] and in test [14] was “inactive” throughout.
